Test results reported in PubChem BioAssay (NCI).
About 83,000 compounds went through this panel and 20% of them were active in at least one assay; those are over-represented in the sample as a whole.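 Negative percent growth values reflect cell death: -40 means 40% of the cells present at the start died, and -100 means all died.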 The source made the active and inactive calls. Rule for the calls: active = growth percent below 10; inactive = the rest.

Key:
Test in all cases: NCI-60 one-dose screen, 48 h (100 = growth as untreated, 0 = no growth, -100 = all killed)
[1] = test system: A549/ATCC NSCLC; conditions: 10 µM unless noted
[2] = test system: COLO 205 colon; conditions: 10 µM
[3] = test system: M14 melanoma; conditions: 10 µM unless noted
[4] = test system: SK-MEL-2 melanoma; conditions: 10 µM unless noted
[5] = test system: EKVX NSCLC; conditions: 10 µM unless noted
[6] = test system: ACHN renal; conditions: 10 µM unless noted
[7] = test system: CCRF-CEM leukemia; conditions: 10 µM unless noted
[8] = test system: SR leukemia; conditions: 10 µM
[9] = test system: OVCAR-5 ovarian; conditions: 10 µM unless noted
[10] = test system: OVCAR-4 ovarian; conditions: 10 µM unless noted
[11] = test system: SK-OV-3 ovarian; conditions: 10 µM unless noted
[12] = test system: IGROV1 ovarian; conditions: 10 µM
[13] = test system: NCI/ADR-RES ovarian; conditions: 10 µM unless noted
[14] = test system: TK-10 renal; conditions: 10 µM unless noted
[15] = test system: RPMI-8226 leukemia; conditions: 10 µM unless noted
[16] = test system: HS 578T breast; conditions: 10 µM unless noted
[17] = test system: HCT-116 colon; conditions: 10 µM unless noted
[18] = test system: NCI-H522 lung; conditions: 10 µM unless noted

Measured: growth

COc1ccc(-c2ccc(OC)c(OC)c2OC)cc1
active: [2] -13.5% | [3] 3.01% | [11] 7.71% | [13] -20%
inactive: [1] 38.2% | [4] 24% | [5] 52.4% | [6] 55.8% | [7] 10.1% | [8] 16.9% | [9] 58% | [10] 70.6% | [12] 37.1%

Cc1cc(N(CCCl)CCCl)ccc1C=Nc1ccc2ccccc2c1
inactive: [1] 69.8% | [2] 87.4% | [3] 88% | [4] 145% | [14] 73% | [6] 57% | [7] 55.3% | [15] 78.8% | [9] 24.4% | [10] 83.5% | [11] 80.9% | [12] 63% | [13] 71.2%

CC[CH2][Pb]([CH2]CC)([CH2]CC)[O]C(=O)C(F)(F)F
active: [2] -72.5% | [3] -91.6% | [4] -87.7% | [6] -100% | [9] -99% | [11] -74.6% | [12] -78.8% | [16] -10.4% | [13] -36.6% | [17] -95%

O=C(CI)Nc1ccc(Br)cc1
active: [18] -85% | [2] -78.2% | [14] -81.4% | [6] -79.8% | [7] -31.7% | [8] -53% | [12] -55.2% | [17] -69.9%
inactive: [3] 14.1% | [4] 76.4% | [5] 102% | [15] 36.6% | [9] 94.9% | [10] 27.4% | [11] 101% | [16] 132%

CCC(C)[C@H]1O[C@]2(C=C[C@@H]1C)C[C@@H]1C[C@@H](C/C=C(\C)[C@@H](OC3C[C@H](OC)C(O[C@H]4C[C@H](OC)[C@@H](O)[C@H](C)O4)[C@H](C)O3)[C@@H](C)/C=C/C=C3\CO[C@@H]4[C@H](O)C(C)=C[C@@H](C(=O)O1)[C@]34O)O2 (stereo partly specified)
inactive: [5] 14.6% | [14] 13.7% | [10] 16.4% | [11] 12.6% | [12] 13%
active: [18] -28.8% | [1] 6.21% | [3] -46.7% | [4] -57.2% | [6] -95.1% | [8] -28.1% | [9] -31.8% | [16] -13% | [13] 7.16% | [17] -81.1%

O=C(CCl)NCNC(=O)CCl
inactive: [1] 93.2% | [2] 109% | [4] 90.4% | [6] 94.5% | [8] 80.2% | [15] 83% | [9] 115% | [10] 77.4% | [11] 98.8% | [12] 74.4% | [16] 96.8% | [13] 103%

C=CCN1C(=O)C(CC)(CCC(C)C)C(=O)NC1=S (stereo unspecified)
inactive: [1] 98.7% | [2] 108% | [4] 117% | [14] 115% | [6] 110% | [7] 86.3% | [15] 95.1% | [10] 106% | [11] 100% | [13] 106% | [17] 105%

CC(/C=N/N=C(N)N)=N\N=C(N)N
active: [4] -5.97%
inactive: [18] 61.5% | [2] 55.4% | [3] 80.3% | [5] 89.8% | [14] 62% | [6] 80.9% | [7] 53% | [8] 70.1% | [15] 74.3% | [9] 82.1% | [10] 66.3% | [11] 84.9% | [16] 69.3% | [13] 24.9% | [17] 49%

COC(=O)C1CC2c3ccccc3C1c1ccccc12 (stereo unspecified)
inactive: [1] 98.2% | [2] 99.8% | [3] 107% | [14] 107% | [6] 97.9% | [7] 83.4% | [8] 93.9% | [15] 82.1% | [9] 104% | [10] 106% | [11] 99.1% | [12] 96.6% | [13] 105% | [17] 106%

C[CH2][Pb]([CH2]C)([CH2]C)[O]C(=O)COC
active: [2] -7.82% | [3] 9.74% | [4] -38.7% | [10] 9.63% | [12] -13% | [16] -2.8% | [13] 4.13%

Nc1ccc(N)c2c1Oc1ccccc1O2
active: [12] 6.91%
inactive: [2] 106% | [3] 101% | [4] 95.9% | [5] 92.1% | [14] 131% | [6] 94.7% | [7] 30.3% | [15] 81% | [9] 89% | [10] 110% | [16] 75.2% | [13] 94.9% | [17] 95.7%
